NPR1 antag = blocks ANP-stimulated signaling of human Npr1 receptor; P16066; HEK293 hNpr1 GloSensor cGMP, ANP-stimulated luminescence; Potency, µM (series often up to 46.3 µM), usual class: inhibitors; hit rate 1.6% among 76,000; AID 1347048; calls by dose curve; note: nearly all actives have a fitted effect of over 60% in size
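Compound pre-incubated 30 min at room temperature on GloSensor-loaded HEK293 cells stably carrying hNpr1 and the pGS-40F cGMP biosensor. Stimulation uses hNppA at 0.1 nM final; luminescence is taken at baseline and 20 min post-agonist.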
GPT2 inhibitor = blocks human glutamate pyruvate transaminase 2; Q8TD30; Recombinant GPT2, coupled pyruvate oxidase/HRP Amplex Red fluorescence; Potency, µM (doses to about 57.7 µM), hits mostly inhibitors; hit rate 0.25% among 100,000; AID 1671188; note: nearly all actives have a fitted effect of over 60% in size
Target sequence (Q8TD30 whole entry, looked up): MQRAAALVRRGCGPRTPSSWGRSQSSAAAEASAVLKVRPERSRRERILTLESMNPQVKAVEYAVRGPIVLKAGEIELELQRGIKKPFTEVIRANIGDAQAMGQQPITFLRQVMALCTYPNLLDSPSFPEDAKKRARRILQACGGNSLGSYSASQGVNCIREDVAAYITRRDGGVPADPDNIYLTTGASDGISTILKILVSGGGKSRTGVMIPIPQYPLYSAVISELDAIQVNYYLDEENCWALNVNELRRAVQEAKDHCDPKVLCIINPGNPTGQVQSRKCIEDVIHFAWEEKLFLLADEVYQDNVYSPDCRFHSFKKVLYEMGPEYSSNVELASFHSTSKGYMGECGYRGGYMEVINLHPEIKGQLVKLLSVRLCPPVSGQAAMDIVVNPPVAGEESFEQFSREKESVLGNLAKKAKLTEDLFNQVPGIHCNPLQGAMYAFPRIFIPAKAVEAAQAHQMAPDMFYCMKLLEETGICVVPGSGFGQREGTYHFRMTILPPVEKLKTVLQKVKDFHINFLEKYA
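Fluorescence of coupled pyruvate oxidase/HRP/Amplex Red system (50uM Amplex, 30 min, dark) reports pyruvate formed by GPT2. Enzyme reaction: 10ng/uL GPT2, 2mM L-alanine, 250uM a-KG, 30 min room temperature, pH 7.5; 50uM AOA control.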
3T3 cytotox = cytotoxic compounds in NIH 3T3 cells; NIH 3T3 viability, CellTiter-Glo ATP luminescence, 48-72 h; Potency, µM (doses to about 96.7 µM), most hits filed as inhibitors; hit rate 4.3% among 94,000; AID 1345082; note: nearly all actives have a fitted effect of over 55% in size
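Cells were seeded at 400 per well, treated with pin-transferred compound, and kept 48 or 72 hr at 37 °C before CellTiter-Glo addition and luminescence imaging of cellular ATP.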
FLuc inh-1 = inhibitors of firefly (Photinus pyralis) luciferase | purified P. pyralis luciferase, luminescence, biochemical | Potency, µM (doses to about 115 µM), most hits filed as inhibitors | P08659 | hit rate 2.5% among 76,000; note: nearly all actives have a fitted effect of over 65% in size
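Cell-free enzyme assay, 10nM P. pyralis luciferase, luciferin and ATP each at 10uM. Inhibition profiled over a 6-point titration, read as luminescence.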
HEK293 tox = cytotoxic compounds in HEK 293 cells. HEK 293 viability, ATP luminescence (CellTiter-Glo), 48-72 h. AID 1345083. Potency, µM (highest dose often 115 µM), hits mostly inhibitors. hit rate 6.6% among 94,000; note: nearly all actives have a fitted effect of over 60% in size
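Cells seeded first (HEK 293, 250 cells/well), then compound added by pintool. Incubation ran 48 or 72 hr at 37 degree Celsius. CellTiter-Glo was added and luminescence imaged after 10 min at room temperature.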
FLuc SDR -ATP = stabilizes firefly luciferase without ATP. shares compounds with FLuc inh-1. Purified FLuc-C-HiBiT, Nano-Glo HiBiT luminescence, no ATP. Potency, µM (titrated, usually from 32.7 µM), actives largely listed as activators. hit rate 7.8% among 1,300; note: nearly all actives have a fitted effect of over 55% in size
FLuc SDR ATP = binders stabilizing firefly luciferase, plus ATP. shares compounds with FLuc inh-1. purified FLuc-C-HiBiT + ATP, HiBiT complementation luminescence. Potency, µM (top dose mostly 32.7 µM), actives largely listed as activators. hit rate 8.7% among 1,300;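 note: signal reports ligand binding via conformational change of the enzyme rather than luciferase catalysis; nearly all actives have a fitted effect of over 55% in size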
FLuc inh-2 = firefly luciferase enzyme inhibition | shares compounds with FLuc inh-1 | purified FLuc-C-HiBiT enzyme, luciferin luminescence | Potency, µM (titrated, usually from 32.7 µM), actives largely listed as inhibitors | hit rate 42% among 1,300 | AID 1963320; note: nearly all actives have a fitted effect of over 70% in size
A number is an active result; . = inactive; ? = inconclusive; / = no result given; [ ] = dose if it differs, or a comment. Rows were chosen to be rich in hits. Some 10% of all compounds tested hit in one or more screens of this group. Unless noted, calls come from the whole dose curve; as a rule, active = well fitted curve in the direction sought with a large enough effect; inconclusive = small, poorly fitted or top-dose-only effect, or another doubt; inactive = no such curve, though single readings can be large; an effect the other way counts as inactive or inconclusive.

SMILES | NPR1 antag | GPT2 inhibitor | 3T3 cytotox | FLuc inh-1 | HEK293 tox | FLuc SDR -ATP | FLuc SDR ATP | FLuc inh-2
CC(NC(=O)C1CCN(C(=O)c2ncn3c2COC(c2ccccc2)C3)CC1)c1ccc(F)cc1 (centres undefined) | . | . | . | 13µM | . | . | ? | 5µM
CNC(=O)[C@@H]1C[C@@H](O)CN1C1CCN(C(=O)Cc2cccc(OC)c2)CC1 | . | . | . | . | . | / | / | /
COc1ccccc1-c1cc(C(=O)NCc2ccccc2)nn2cnnc12 | / | . | ? | / | ? | / | / | /
c1ccc2sc(-c3cc4c(c(OC5CCOC5)c3)OCCN(Cc3cccn3-c3nccs3)C4)nc2c1 (centres undefined) | / | / | / | / | / | . | . | .
Cc1cccc(-n2nc(C)c(CCC(=O)N3CCOCC3)c2Oc2ccc(F)cc2F)c1 | . | . | ? | . | ? | / | / | /
CCc1ccc2oc(-c3ccc(NC(=O)c4ccc(OC)c(Br)c4)cc3)nc2c1 | / | / | / | / | / | . | . | .
COc1ccc(CNC(=O)Cn2cccc2C(=O)c2ccccc2C)cc1 | / | / | / | / | / | . | . | .
CC1=C[C@@H](CNC(=O)c2ccncc2)[C@H](C(C)C)C[C@H]1CC(=O)N1CCOCC1 | ? | . | . | 13µM | . | . | . | .
Cc1[nH]nc2c1C(c1ccc(Cl)cc1)C(C#N)=C(N)O2 (centres undefined) | . | ? | . | . | ? | . | . | .
O=C(NCCc1ccc(Cl)cc1)c1nc2sccn2c1Br | . | . | . | 18µM | . | / | / | /
O=C(N[C@H]1CCN2C(=O)c3cc(/C=C/c4ccc(O)cc4)ccc3NC(=O)[C@H]12)c1cnccn1 | . | . | . | 13µM | ? | . | . | .
O=C(O)COCC(=O)N[C@H]1CCN2C(=O)c3cc(/C=C/c4ccccc4)ccc3NC(=O)[C@H]12 | . | . | . | 7.9µM | . | . | ? | ?
CSC(=S)Nc1ccc(-c2nc3ccc(C)cc3s2)cc1 | / | / | / | / | / | . | . | 2.5µM
Oc1cc(-c2nc3ccccc3s2)cc2c1OCCN(Cc1cccn1-c1nccs1)C2 | / | / | / | / | / | . | . | .
COc1ccc(NC(=O)c2cc(-c3ccc[nH]3)n[nH]2)cc1OC | . | . | . | ? | . | / | / | /
CN(Cc1ccccc1)C(=O)C1(c2ccc(NC(=O)C3CC3)cc2)CCCCC1 | . | . | ? | . | 35µM | / | / | /
Cc1ccc(C(=O)NC2CCCN(c3nc4ncccc4o3)C2)cc1 (centres undefined) | . | . | . | . | . | / | / | /
Oc1ccc(-c2nc3ccccn3c2Nc2ccc3c(c2)OCCO3)cc1 | / | / | / | / | / | . | . | ?
Cc1noc(C)c1[S+](=O)([O-])N1CCC2(CC1)CC(=O)N(c1ccccc1)c1ccccc1O2 | . | . | . | . | . | / | / | /
Cc1ccc(NC(=O)c2ccc(CN3C(=O)NC4(CCOCC4)C3=O)cc2)cc1C | ? | . | . | 10µM | ? | ? | . | ?
COc1ccc(CCNC(=O)c2noc(-c3ccccc3F)n2)cc1OC | ? | . | ? | . | 32µM | / | / | /
O=C(Nc1cccc(F)c1)[C@@H]1C[C@@H](c2ccc(F)cc2)N([S+](=O)([O-])c2cccnc2)C1 | . | . | ? | . | ? | / | / | /
CCCCN1C(=O)[C@@H]2C[C@@H](O)CN2C2(CN(Cc3ccncc3)C2)C1=O | . | . | . | . | . | / | / | /
OC(c1nc(Nc2ccc(Oc3ccccc3)cc2)n[nH]1)C1CC1 (centres undefined) | . | . | ? | 14µM | ? | . | . | ?
Cc1ccc(-c2cn3c(n2)N(C(=O)c2cnn4cccnc24)CCC3)cc1 | . | . | . | . | 79µM | / | / | /
SMILES | NPR1 antag | GPT2 inhibitor | 3T3 cytotox | FLuc inh-1 | HEK293 tox | FLuc SDR -ATP | FLuc SDR ATP | FLuc inh-2
O=c1[nH]nc2n1CCC(NS(=O)(=O)Cc1ccc(F)cc1)CC2 (centres undefined) | . | . | . | . | . | / | / | /
O=C(CCn1ccn2nc3c(c2c1=O)CCCC3)N1CCN(c2ccc(F)cc2)CC1 | . | . | ? | . | ? | / | / | /
Cc1noc(-c2cccc(OC3CN(C(=O)C4CCOC4)C3)c2)n1 (centres undefined) | . | . | . | . | . | / | / | /
Cc1ccc(CNC(=O)Nc2cccc(-c3ccc(N4CCOCC4)nn3)c2)cc1 | . | . | ? | 1.3µM | ? | ? | ? | 2.8µM
COCCO[C@H]1C(=O)N(C2CCN(S(=O)(=O)c3cccnc3)CC2)[C@H]1c1ccncc1 | . | . | . | . | . | / | / | /
Cc1ccc(C2(O)CCN(c3cc(C(F)(F)F)ccn3)CC2)nc1 | . | ? | ? | . | ? | / | / | /
COc1ccc(-c2noc([C@@H]3CCCN3C(=O)c3ccc(Cl)cc3)n2)cc1OC | . | . | ? | . | ? | / | / | /
COc1ccc(CN2CCC(c3nn(Cc4ccccc4)c(=O)[nH]3)CC2)cc1 | . | . | . | . | . | / | / | /
CN1CCN(Cc2ccc(-c3cnc4c(OCc5ccccc5)nccn34)cc2)CC1 | ? | . | ? | 32µM | ? | / | / | /
CC(=O)Nc1cccc(-c2cccc(CCOc3cnc4c(ccn4CC(=O)O)c3)c2)c1 | / | / | / | / | / | ? | ? | 16.1µM
COc1ccc(-c2cnc3[nH]cc(CC(=O)N4CCN(c5ccccn5)CC4)c3c2)cc1 | ? | . | ? | 7.1µM | 79µM | . | . | ?
Oc1cc(-c2nc3ccccc3s2)cc2c1OCCN(Cc1cn[nH]c1-c1ccc(Cl)cc1)C2 | / | / | / | / | / | . | . | .
O=C(NCc1ccco1)Nc1cccc(-c2ccc(N3CCCC3)nn2)c1 | . | ? | ? | 7.1µM | ? | ? | ? | ?
O=C(NCCc1ccccc1F)c1nc2sccn2c1Br | ? | . | ? | 1.58µM | ? | . | ? | 7µM
Cc1nn(-c2ccccc2)c2c1C(C(C)C)N(C1CCCN(C(=O)c3ccc(Cl)nc3)C1)C2=O (centres undefined) | / | / | ? | / | 40µM | / | / | /
COc1cccc(-n2cc(CN(C)c3ncncn3)cn2)c1 | . | .[11.5 µM] | . | 13µM | . | . | . | .
Cc1ccc(NC(=O)c2ncn(-c3ccccc3)n2)cc1Cl | / | / | / | / | / | . | . | ?
O=C(NCc1ccccc1)N1CCC(N2C(=O)C3(CCCC3)C2c2ccccc2)CC1 (centres undefined) | . | . | ? | . | ? | / | / | /
COc1ccc([C@@H]2N[C@H](C(=O)O)Cc3c2[nH]c2ccccc32)cc1CN1CCN(c2ccccc2F)CC1 | / | . | / | / | / | / | / | /

Screening results: PubChem BioAssay, National Center for Advancing Translational Sciences (NCATS)
